# Hits are enriched below; roughly 19% of the tested compounds scored in any of these assays.
# DT40 TDP1 CPT – growth inhibition of DT40 Tdp1-/-;hTDP1 cells with camptothecin (screen for TDP1 inhibitors). chicken DT40 Tdp1-/-;hTDP1 cells + 20 nM CPT, ATP luminescence, 48 h. hit rate 12% among 420,000. Potency, µM (series often up to 46.2 µM), for the others: at the top dose activity change, negative = growth inhibition, usual class: inhibitors. AID 686979; also: nearly all actives have a fitted effect of over 55% in size
#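 Chicken DT40 Tdp1-/- cells complemented with human TDP1, 400 cells/well, exposed to compounds plus 20 nM camptothecin for at least 48 h at 37 C; viability read as ATP content by CellTiter-Glo luminescence.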
# DT40 TDP1 no CPT – qHTS for Inhibitors of human tyrosyl-DNA phosphodiesterase 1 (TDP1): qHTS in cells in absence of CPT; DT40 Tdp1-/- hTDP1 cells, no CPT, ATP luminescence, 48 h; Potency, µM (highest dose often 46.2 µM), inactives show top-dose activity change, negative = growth inhibition, usual class: inhibitors; hit rate 15% among 420,000; AID 686978, 2013; also: nearly all actives have a fitted effect of over 55% in size
#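 Chicken DT40 Tdp1-/- cells stably complemented with human TDP1 were seeded at 400 cells/well with DMSO in place of 20 nM camptothecin. After compound pinning, cells grew at least 48 hr at 37 °C; viability read by CellTiter-Glo luminescence.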
# TDP1 block – blocks human tyrosyl-DNA phosphodiesterase 1; recombinant TDP1, AlphaScreen DNA substrate cleavage; Potency, µM (doses to about 130 µM), for the others: at the top dose activity change, negative = inhibition, usual class: inhibitors; hit rate 0.28% among 350,000; also: nearly all actives have a fitted effect of over 40% in size
# Target sequence (Q9NUW8 whole entry, looked up): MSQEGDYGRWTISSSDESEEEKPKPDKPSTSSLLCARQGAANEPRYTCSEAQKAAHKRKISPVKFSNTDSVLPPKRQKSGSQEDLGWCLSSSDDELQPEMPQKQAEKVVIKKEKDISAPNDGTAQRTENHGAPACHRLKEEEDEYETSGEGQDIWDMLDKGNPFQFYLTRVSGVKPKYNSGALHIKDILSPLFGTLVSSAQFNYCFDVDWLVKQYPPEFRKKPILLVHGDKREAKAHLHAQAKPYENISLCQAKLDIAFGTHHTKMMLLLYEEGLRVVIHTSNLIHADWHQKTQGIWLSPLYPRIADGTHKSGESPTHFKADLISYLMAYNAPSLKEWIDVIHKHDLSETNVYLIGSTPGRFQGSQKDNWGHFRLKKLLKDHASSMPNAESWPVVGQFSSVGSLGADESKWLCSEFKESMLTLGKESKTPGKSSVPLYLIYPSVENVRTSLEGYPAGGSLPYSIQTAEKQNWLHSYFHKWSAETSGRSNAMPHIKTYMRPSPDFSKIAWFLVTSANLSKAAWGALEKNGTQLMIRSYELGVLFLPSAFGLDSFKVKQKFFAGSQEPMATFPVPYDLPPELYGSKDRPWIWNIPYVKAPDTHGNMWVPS
#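 Compounds were preincubated with Tdp1 (1 nM final) for 15 min at room temperature before substrate (15 nM final) started a 5 min reaction; beads (10 ug/ml final) were then added for 10 min before AlphaScreen detection.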
# Gal4-VP16 FLuc – inhibits Gal4-VP16 luciferase reporter, ROR gamma counter-screen. Drosophila S2 Gal4-VP16 UAS-luciferase, luminescence, 20 h. Potency, µM (top dose mostly 53.6 µM), inactives show at the highest dose activity, negative = inhibition, hits mostly inhibitors. hit rate 3.5% among 310,000. AID 2546;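 also: Gal4-VP16 expression switched on by copper sulfate through the metallothionein promoter; nearly all actives have a fitted effect of over 50% in size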
# RORgamma inh – blocks mouse ROR gamma transcriptional activity; P51450; Drosophila S2 Gal4-RORgamma UAS-luciferase reporter, 20 h; Potency, µM (series often up to 53.6 µM), without a hit: at the top dose activity change, negative = inhibition, usual class: inhibitors; hit rate 5.4% among 310,000; AID 2551; also: nearly all actives have a fitted effect of over 60% in size
#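 Luciferase reporter read in Schneider cells carrying Gal4-RORγ (mouse) and UAS-Photinus luciferase; cells given compound 1 h before 700 uM copper sulfate induction, then incubated 20 h at ambient temperature.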
# * = called active by the depositor; ? = inconclusive; / = no result given; [ ] = remark or other dose. Calls follow the shape of the dose curve; as a rule, active = well fitted curve in the direction sought with a large enough effect; inconclusive = small, poorly fitted or top-dose-only effect, or another doubt; inactive = no such curve, though single readings can be large; an effect the other way counts as inactive or inconclusive. % is scaled to controls: 0 for no effect and ±100 for the full control effect; potency is read from the fitted curve at half-maximal effect.
SMILES,DT40 TDP1 CPT,DT40 TDP1 no CPT,TDP1 block,Gal4-VP16 FLuc,RORgamma inh
CC(C)Oc1ccc(C(=O)Nc2nnc(SCC(=O)N3CCOCC3)s2)cc1,-18%,-23%,3%,1.8µM*,3.2µM*
O=C(NCc1ccccc1)C1(C(F)(F)F)C/C(=C\Cc2ccccc2)CCCO1 (stereo not given),/,/,6%,8%,-3%
COC(=O)c1c(C)[nH]c(C(=O)/C=C/c2ccc(C)cc2)c1C,-16%,-3%,5%,4µM*,0.32µM*
c1ccc(CN2CCN(CCOCCOc3ccc4c(c3)CCC4)CC2)cc1,?,23µM*,0%,-3%,1%
O=C(NC1CCCC1)c1ccc(CS(=O)(=O)Cc2ccccc2Cl)o1,?,-21%,2%,-8%,27%
O=C(Cc1ccccc1)Nc1cccc(-c2nc3ncccc3o2)c1,-15%,?,0%,2%,5%
O=C(N/N=C/c1ccc([N+](=O)[O-])cc1)c1cccs1,?,-22%,/,-4%,?
O=C(CSc1ccccn1)N/N=C/c1cc([N+](=O)[O-])ccc1O,?,?,9%,7.1µM*,2µM*
CCNc1c(NS(=O)(=O)c2ccc(Br)s2)c(=O)oc2ccccc12,2%,-18%,8%,-7%,8%
COc1cccc(CCNC(=O)c2cc(COc3ccc(C)c(C)c3)on2)c1OC,?,15µM*,/,/,/
COc1ccc2cc(-c3[nH]ncc3CN3CCCN(c4ccccc4)CC3)ccc2c1,23µM*,?,8%,1%,-16%
CCOc1ccc(OCC)c(NC(=O)CN2CCN(c3cccc(C)c3C)CC2)c1,16µM*,23µM*,/,-7%,32%
O=c1cc(O)c2c(=O)n(Cc3ccccc3)c3ccccc3c2o1,?,23µM*,4%,-2%,-2%
CCCC(=O)Nc1ccc(C(=O)Nc2nnc(COCC)s2)cc1,-5%,-7%,7%,-4%,29%
COc1cc(C)ccc1N(CCCN1C(=O)c2cccc3cccc(c23)C1=O)C(=O)c1cccs1,9.2µM*,9.2µM*,5%,-11%,13%
Cc1ccc(C(=O)N2c3ccccc3N=C(c3ccccc3)C2C(=O)NC(C)C)cc1 (stereo not given),-25%,?,/,/,/
CCCCC1(O)CC(C(F)(F)F)=NN1C(=O)COc1ccccc1 (stereo not given),?,?,0%,-9%,-35%
CN(C)S(=O)(=O)c1cccc(C(=O)NCC(=O)NC2CCN(Cc3ccccc3)CC2)c1,-17%,?,-3%,4%,-13%
COc1ccccc1/C=C/C=C1\Oc2c(ccc(O)c2CN(C)C)C1=O,?,?,/,-13%,5%
CCCCNC(=O)CC1Nc2cc(C)c(C)cc2NC1=O (stereo not given),4.6µM*,5.2µM*,/,/,/
Cc1oc2ncn(C)c(=O)c2c1C(=O)N(Cc1ccccc1)C(C)C,-20%,?,-1%,/,/
CC(=O)c1cccc(NS(=O)(=O)c2ccc(N/C=C/C(=O)c3ccc(F)cc3)cc2)c1,12µM*,18µM*,-3%,4.5µM*,?
CCN(CC)c1ccc(S(=O)(=O)N2CCOCC2)cc1NC(=O)CN1CCN(Cc2ccccc2)CC1,16µM*,15µM*,8%,2%,-28%
O=C(C[C@H]1C/C=C\CC[C@H](Cc2ccc(F)cc2)C(=O)O[C@@H](c2ccccc2)CNC1=O)N[C@@H](CO)Cc1ccccc1,?,?,0%,/,/
CC(NC(=O)C1CCCCC1)C(c1cccs1)N1CCOCC1 (stereo not given),3%,-1%,/,4%,0%
SMILES,DT40 TDP1 CPT,DT40 TDP1 no CPT,TDP1 block,Gal4-VP16 FLuc,RORgamma inh
COc1ccc(N(C(C)C(=O)N/N=C/c2ccc(OC)c(OC)c2)S(C)(=O)=O)cc1 (stereo not given),?,7%,3%,-9%,-15%
COc1ccccc1NC(=O)C1CCOC1=O (stereo not given),10%,0%,/,/,/
Cc1ccc(Cl)cc1-n1c(SCC(=O)NCCC2=CCCCC2)nc2n[nH]c(C)c2c1=N,?,-23%,-2%,?,?
CC(=O)c1cccc(NC(=O)c2cc(-c3ccco3)nc3ccccc23)c1,13µM*,18µM*,/,4%,4%
COc1ccc(C(=S)NC2CCCCC2)cc1,-14%,?,-3%,8%,-30%
O=[N+]([O-])c1ccc(NNS(=O)(=O)c2cc(Cl)ccc2Cl)nc1,21µM*,?,5%,?,13µM*
O=C1c2ccccc2-c2n[nH]c(=O)c3ccc(N4CCCCC4)c1c23,9.2µM*,9.2µM*,8%,-12%,35%
CN(CCNC(=O)CN1CCN(Cc2ccccc2Cl)C1=O)Cc1ccccc1,-10%,?,4%,1%,3%
O=c1c2ccccc2nc(-c2ccc(Cl)cc2Cl)n1CCCn1ccnc1,-19%,-25%,4%,-3%,-24%
CCNc1ccc(S(=O)(=O)N(C)C)cc1NCC(=O)Nc1ccc(F)c(Cl)c1,12µM*,21µM*,7%,?,?
CCOC(=O)c1cnc2c(C)cccc2c1Nc1cccc(C(=O)O)c1,1%,19%,/,3%,14%
CCN(CC)c1ccc(NC(=O)c2cc3ccccc3o2)c(C)c1,?,?,3%,5%,5%
COc1ccc(C(=O)COC(=O)c2cccc(NC(=O)c3ccc(OC)c(OC)c3)c2)cc1,18µM*,10µM*,/,/,/
O=C(CCNC(=O)c1ccccc1)OCN1C(=O)c2ccccc2C1=O,-8%,-2%,4%,-3%,-3%
O=C(COc1nsnc1N1CCOCC1)Nc1ccc(Cl)cc1,?,15µM*,0%,-4%,4%
CCOc1ccccc1NC(=O)c1nn(C)c2c1CSc1ccccc1-2,?,18µM*,11%,/,/
COc1ccc(C2CC(c3ccccc3)=NN2c2ccc(/C=N/NC(=O)c3ccncc3)cc2)cc1 (stereo not given),?,?,5%,7.1µM*,3.2µM*
CCC(=O)c1ccc(N2CCN(C(=O)c3ccccc3)CC2)c(F)c1,18µM*,7.3µM*,0%,?,-34%
O=c1c2oc3ccccc3c2n(Cc2ccccc2)c(=O)n1Cc1ccc2c(c1)OCO2,?,?,5%,/,/
CCOc1cccc(Oc2ccc(C(F)(F)F)cn2)c1,-4%,-3%,-5%,-3%,11%
CC(C)NC(NC(=O)/C=C/c1ccccc1)C(Cl)(Cl)Cl (stereo not given),-3%,?,0%,-3%,10%
